Common to all, as to set-up: scale not given: direction of the effect not stated beside the values
Experiment [1] addresses Protein translocase subunit SecA (Escherichia coli (strain K12)) (UniProt P10408). Put plainly: Assay to Identify E. coli SecA ATPase Inhibitors. It is filed as functional. Particulars: 30 µM.
The target of experiment [2] is T1, Ubiquitin-activating enzyme e1, putative (Leishmania donovani (strain BPK282A1)) (UniProt E9BSI1).
T1 sequence (whole entry): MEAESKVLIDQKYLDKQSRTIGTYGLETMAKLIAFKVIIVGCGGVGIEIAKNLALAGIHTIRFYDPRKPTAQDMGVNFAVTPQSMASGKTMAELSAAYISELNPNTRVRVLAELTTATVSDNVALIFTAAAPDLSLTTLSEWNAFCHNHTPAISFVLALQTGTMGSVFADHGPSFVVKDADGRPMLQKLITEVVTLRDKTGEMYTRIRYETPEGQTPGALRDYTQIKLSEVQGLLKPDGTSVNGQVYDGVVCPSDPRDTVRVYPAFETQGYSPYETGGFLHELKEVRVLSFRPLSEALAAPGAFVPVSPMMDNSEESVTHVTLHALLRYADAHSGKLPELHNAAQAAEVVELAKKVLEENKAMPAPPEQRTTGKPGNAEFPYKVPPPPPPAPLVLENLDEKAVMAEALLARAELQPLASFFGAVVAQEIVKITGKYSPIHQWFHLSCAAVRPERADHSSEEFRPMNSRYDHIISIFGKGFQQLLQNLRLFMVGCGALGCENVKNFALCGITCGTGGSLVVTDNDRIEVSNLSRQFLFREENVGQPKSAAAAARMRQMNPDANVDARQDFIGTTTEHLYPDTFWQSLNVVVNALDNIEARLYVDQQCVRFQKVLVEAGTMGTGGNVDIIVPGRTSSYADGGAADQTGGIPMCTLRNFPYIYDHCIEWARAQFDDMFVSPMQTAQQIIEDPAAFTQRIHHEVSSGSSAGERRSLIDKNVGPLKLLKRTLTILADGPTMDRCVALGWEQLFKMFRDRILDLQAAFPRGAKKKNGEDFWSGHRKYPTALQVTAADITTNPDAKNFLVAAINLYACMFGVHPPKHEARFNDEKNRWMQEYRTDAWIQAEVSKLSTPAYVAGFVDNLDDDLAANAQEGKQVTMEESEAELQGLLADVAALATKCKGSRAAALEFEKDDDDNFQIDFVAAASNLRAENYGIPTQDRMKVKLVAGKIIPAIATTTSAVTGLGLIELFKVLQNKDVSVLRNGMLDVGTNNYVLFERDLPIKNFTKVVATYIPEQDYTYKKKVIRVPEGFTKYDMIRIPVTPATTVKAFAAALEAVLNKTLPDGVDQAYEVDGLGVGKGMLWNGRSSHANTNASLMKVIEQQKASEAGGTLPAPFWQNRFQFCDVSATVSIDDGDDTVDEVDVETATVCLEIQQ
Put plainly: Leishmania donovani Ubiquitin Activating Enzyme (LdE1). Format: functional. Particulars: 30 µM.

The target in experiment [3] is Sialic acid-binding Ig-like lectin 9 (Homo sapiens) (UniProt Q9Y336). Put plainly: Hs-Siglec9 ALPHAscreen SOP 20170721. Particulars: 10 µM.
In the next experiment the test system is Trypanosoma cruzi. Put plainly: Trypanosoma cruzi phosphomannomutase and mannose-1-phosphate guanylyltransferase assay. Particulars: 10 µM. Format: functional.
The target of experiment [4] is T2, Arginase-2, mitochondrial (Homo sapiens) (UniProt P78540).
T2 sequence (whole entry): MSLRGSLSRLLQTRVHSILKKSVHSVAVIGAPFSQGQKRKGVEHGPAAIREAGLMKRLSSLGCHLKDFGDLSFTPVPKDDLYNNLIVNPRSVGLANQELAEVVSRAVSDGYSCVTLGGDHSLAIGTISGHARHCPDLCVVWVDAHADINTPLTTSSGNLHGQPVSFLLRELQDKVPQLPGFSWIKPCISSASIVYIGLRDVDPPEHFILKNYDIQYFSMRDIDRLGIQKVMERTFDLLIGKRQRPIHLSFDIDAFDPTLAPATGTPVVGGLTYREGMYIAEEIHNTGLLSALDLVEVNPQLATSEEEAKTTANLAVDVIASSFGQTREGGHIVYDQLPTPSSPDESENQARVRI
Put plainly: in vitro enzyme assay to detect the production of urea directly proportional to the activity of Arginase II. Also: in the data most compounds retested in dose-response had high values. Format: functional. Particulars: 33.3 µM.

For experiment [5], the target named is T3, Proteasome subunit beta (Trypanosoma cruzi) (UniProt O96673).
T3 sequence (whole entry): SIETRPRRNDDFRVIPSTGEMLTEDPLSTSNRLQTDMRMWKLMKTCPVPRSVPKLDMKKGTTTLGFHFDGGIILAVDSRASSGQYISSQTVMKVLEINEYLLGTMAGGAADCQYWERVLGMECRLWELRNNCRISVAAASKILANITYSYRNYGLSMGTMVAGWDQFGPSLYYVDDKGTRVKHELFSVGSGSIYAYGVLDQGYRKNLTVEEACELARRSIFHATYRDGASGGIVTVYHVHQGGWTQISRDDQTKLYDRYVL
Put plainly: Trypanosoma cruzi proteasome chymotrypsin-like activity (TcProtChymo) assay. Also: in the data most compounds retested in dose-response had high values. Particulars: 9.37 µM. It is filed as functional.

The next experiment is filed under the species Homo sapiens. Put plainly: To identify inhibition of the IFN signalling (Jak-Stat) pathway via expression of an eGFP reporter gene under the control of an IFN-stimulated response element (ISRE) containing MxA promoter. Format: functional. Particulars: 30 µM. On the technique in general: A reporter such as luciferase makes a cellular process visible.

Experiment [6] has as its target T4, Tyrosyl-tRNA synthetase, putative (Trypanosoma cruzi (strain CL Brener)) (UniProt Q4DSP6).
T4 sequence (whole entry): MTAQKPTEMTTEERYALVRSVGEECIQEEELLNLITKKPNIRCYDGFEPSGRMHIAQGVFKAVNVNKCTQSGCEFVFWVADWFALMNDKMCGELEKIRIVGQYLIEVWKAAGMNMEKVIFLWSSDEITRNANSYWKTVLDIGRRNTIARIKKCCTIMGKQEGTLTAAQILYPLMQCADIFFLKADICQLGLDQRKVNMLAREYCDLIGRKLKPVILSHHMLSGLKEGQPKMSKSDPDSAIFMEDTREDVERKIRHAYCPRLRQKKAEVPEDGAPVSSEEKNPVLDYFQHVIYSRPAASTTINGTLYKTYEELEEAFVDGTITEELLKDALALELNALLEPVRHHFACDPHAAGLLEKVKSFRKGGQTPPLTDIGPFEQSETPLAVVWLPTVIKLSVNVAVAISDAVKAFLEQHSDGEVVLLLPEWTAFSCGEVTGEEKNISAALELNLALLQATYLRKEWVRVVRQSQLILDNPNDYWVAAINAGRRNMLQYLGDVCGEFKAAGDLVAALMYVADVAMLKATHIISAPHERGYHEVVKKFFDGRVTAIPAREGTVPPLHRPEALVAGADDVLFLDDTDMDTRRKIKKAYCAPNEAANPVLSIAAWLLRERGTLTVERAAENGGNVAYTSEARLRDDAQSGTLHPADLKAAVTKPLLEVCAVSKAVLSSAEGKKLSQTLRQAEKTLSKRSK
Put plainly: Trypanosoma cruzi tyrosyl tRNA synthetase (TcYRS) _High Tyrosine SOP. Also: in the data most compounds retested in dose-response had high values. Format: functional. Particulars: 30 µM.

Experiment [7] has as its target T4, Tyrosyl-tRNA synthetase, putative (Trypanosoma cruzi (strain CL Brener)). Put plainly: Trypanosoma cruzi tyrosyl tRNA synthetase (TcYRS) SOP. Format: functional. Particulars: 30 µM.
Experiment [8] has as its target Chromo domain-containing protein 1 (Saccharomyces cerevisiae (strain ATCC 204508 / S288c) (Baker's yeast)) (UniProt P32657). Put plainly: ScCHD-1 Enzyme Inhibition Assay. Also: in the data most compounds retested in dose-response had high values. It is filed as functional. Particulars: 30 µM.

For some assays here: Entries with a potency or affinity are not part of this list.

This is an account of results in ChEMBL document CHEMBL3988442, “University of Dundee, Small-Polar-MMV Screening Library” (2021).

Chromo domain-containing protein 1 (Saccharomyces cerevisiae (strain ATCC 204508 / S288c) (Baker's yeast)), sequence (P32657 whole entry, the tested form may be a part): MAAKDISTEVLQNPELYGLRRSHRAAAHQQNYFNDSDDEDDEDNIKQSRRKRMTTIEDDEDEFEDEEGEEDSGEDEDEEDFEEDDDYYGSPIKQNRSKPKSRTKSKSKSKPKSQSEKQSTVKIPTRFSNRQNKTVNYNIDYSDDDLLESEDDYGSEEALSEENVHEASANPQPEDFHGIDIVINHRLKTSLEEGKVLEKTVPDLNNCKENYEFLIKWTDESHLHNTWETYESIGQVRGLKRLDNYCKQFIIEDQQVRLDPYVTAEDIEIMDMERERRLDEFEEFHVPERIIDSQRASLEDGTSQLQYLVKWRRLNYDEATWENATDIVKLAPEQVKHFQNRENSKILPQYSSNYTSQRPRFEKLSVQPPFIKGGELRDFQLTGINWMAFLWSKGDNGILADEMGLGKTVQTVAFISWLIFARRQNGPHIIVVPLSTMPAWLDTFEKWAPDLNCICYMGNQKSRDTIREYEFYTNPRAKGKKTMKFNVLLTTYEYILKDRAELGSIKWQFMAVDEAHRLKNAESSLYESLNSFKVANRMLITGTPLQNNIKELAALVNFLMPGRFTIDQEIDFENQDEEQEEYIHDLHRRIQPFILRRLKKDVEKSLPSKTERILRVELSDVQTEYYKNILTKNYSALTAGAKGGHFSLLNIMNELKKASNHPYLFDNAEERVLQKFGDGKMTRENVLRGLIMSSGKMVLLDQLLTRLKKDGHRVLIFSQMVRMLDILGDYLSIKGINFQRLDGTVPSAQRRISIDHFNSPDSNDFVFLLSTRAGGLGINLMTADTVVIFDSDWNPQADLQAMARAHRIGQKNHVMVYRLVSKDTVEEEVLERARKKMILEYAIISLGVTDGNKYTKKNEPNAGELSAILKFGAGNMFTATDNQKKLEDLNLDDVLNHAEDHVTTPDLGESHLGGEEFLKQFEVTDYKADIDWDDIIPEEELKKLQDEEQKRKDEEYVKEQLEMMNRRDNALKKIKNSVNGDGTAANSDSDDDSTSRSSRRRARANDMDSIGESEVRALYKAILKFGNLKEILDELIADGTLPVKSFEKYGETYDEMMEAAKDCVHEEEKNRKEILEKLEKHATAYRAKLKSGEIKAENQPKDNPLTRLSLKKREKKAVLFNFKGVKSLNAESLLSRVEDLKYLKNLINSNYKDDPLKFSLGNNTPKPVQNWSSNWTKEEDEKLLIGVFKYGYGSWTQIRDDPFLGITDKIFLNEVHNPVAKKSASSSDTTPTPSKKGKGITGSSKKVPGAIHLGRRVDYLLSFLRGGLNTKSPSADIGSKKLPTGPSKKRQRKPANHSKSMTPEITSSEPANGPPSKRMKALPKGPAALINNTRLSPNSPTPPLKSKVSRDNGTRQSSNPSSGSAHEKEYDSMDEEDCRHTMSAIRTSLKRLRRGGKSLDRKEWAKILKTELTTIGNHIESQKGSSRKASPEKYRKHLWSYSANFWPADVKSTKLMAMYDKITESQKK
Protein translocase subunit SecA (Escherichia coli (strain K12)), sequence (P10408 whole entry): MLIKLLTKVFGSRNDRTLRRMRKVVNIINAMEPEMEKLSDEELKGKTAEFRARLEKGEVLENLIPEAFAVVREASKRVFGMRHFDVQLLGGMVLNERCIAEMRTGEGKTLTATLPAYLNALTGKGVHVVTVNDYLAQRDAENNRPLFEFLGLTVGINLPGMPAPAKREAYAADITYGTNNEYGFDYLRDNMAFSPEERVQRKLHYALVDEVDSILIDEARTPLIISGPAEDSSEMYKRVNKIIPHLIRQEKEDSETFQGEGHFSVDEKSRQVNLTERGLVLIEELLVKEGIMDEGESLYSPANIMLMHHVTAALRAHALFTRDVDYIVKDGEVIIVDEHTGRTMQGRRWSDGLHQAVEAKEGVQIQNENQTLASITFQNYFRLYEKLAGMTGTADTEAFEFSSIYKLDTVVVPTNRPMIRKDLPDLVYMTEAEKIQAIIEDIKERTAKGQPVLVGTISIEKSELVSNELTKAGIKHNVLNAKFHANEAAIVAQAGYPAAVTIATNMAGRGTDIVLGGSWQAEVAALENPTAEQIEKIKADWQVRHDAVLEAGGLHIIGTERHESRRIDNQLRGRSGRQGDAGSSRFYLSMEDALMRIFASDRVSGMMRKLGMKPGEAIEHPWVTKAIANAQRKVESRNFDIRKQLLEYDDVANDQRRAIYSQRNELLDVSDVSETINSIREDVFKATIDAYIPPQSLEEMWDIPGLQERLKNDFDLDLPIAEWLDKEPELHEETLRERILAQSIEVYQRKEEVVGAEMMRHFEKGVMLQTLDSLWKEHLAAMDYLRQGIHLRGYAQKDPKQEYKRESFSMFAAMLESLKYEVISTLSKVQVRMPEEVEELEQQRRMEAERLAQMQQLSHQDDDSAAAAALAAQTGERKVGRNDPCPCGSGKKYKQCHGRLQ
Sialic acid-binding Ig-like lectin 9 (Homo sapiens), sequence (Q9Y336 whole entry): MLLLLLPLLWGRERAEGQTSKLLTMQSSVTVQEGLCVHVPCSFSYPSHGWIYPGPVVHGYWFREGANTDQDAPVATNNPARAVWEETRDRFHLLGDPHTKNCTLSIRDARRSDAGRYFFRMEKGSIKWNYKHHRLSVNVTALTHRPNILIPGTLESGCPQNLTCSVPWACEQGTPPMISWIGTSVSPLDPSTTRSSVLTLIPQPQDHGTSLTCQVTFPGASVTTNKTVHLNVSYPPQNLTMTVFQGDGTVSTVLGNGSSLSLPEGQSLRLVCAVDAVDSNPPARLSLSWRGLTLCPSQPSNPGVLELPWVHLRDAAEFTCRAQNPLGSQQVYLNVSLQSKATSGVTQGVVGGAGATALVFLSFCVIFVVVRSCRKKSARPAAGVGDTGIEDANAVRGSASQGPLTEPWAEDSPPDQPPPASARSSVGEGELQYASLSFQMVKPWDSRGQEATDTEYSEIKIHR

Turning to `CCc1nc(CN2CCCN(C(=O)CCSC)CC2)cs1`, the Percent Effect in experiment [1] is -1.79%; in [2], 12.8%; in [3], -12.3%; in the experiment with Trypanosoma cruzi, -7.98%; in experiment [4], 6.15%; in experiment [5] it was 9.81%. Further, the Percent Effect in the experiment filed under Homo sapiens was 22.8%; in [6] it was 0.478%; in experiment [7] it was 18.1%; in experiment [8], -4.21%.

On to `CCN(Cc1cccc2c1OCO2)C(=O)C(C)c1cccnc1` (stereo not given), for which the Percent Effect in experiment [1] was -0.831%; in [2], 7.79%; in [3] it was 4.03%; in the experiment with Trypanosoma cruzi, 5.78%; in experiment [4] it was 8.4%; in experiment [5], -0.702%. Also, the Percent Effect is 4.49% in the experiment listed under Homo sapiens, 3.92% in experiment [6], 11.8% in [7] and -5.71% in experiment [8].

As to `CC(=O)N1CCCC1c1cc(N2CCN(C3CCCC3)CC2)cc(C)n1` (stereo not given), the Percent Effect in experiment [1] was -0.907%; in experiment [2], 17.3%; in [3], -8.17%; with Trypanosoma cruzi it was -2.96%; in [4] it was 1.33%; in experiment [5], 7.22%. Moreover, the Percent Effect in the experiment filed under Homo sapiens is 6.74%; in experiment [6], 4.23%; in experiment [7], 15%; in experiment [8], -23.3%.

Turning to `COc1c(C2CCCN2Cc2c(C)noc2C)c(C)nn1C` (stereo not given), the Percent Effect in [1] was -5.49%; in experiment [2], -2.67%; in experiment [3], 0.668%; in the experiment with Trypanosoma cruzi, 5.82%; in [4] it was 1.33%; in experiment [5], 6.19%. Further, the Percent Effect in the experiment filed under Homo sapiens is -12.5%; in experiment [6], 0.526%; in [7], 5.13%; in experiment [8], -8.53%.

Take `O=C(NCCN1CCCCC1)c1ccoc1`: the Percent Effect in experiment [1] is -6.92%; in experiment [2], 7.79%; in [3], -0.674%; in the experiment with Trypanosoma cruzi, -7.28%; in experiment [4], -2.66%; in experiment [5] it was 4.21%. The Percent Effect in the experiment filed under Homo sapiens is 14.7%; in [6], -2.94%; in experiment [7], 0%; in experiment [8], -4.75%.

`CC(C)n1ccnc1CN1CCCN(C(=O)c2cccnc2O)CC1`: the Percent Effect was -4.65% in experiment [1]; 15.4% in experiment [2]; -20.6% in experiment [3]; 5.54% in the experiment on Trypanosoma cruzi; 1.64% in [4]; 14.9% in experiment [5]. Further, the Percent Effect in the experiment filed under Homo sapiens was -7.69%; in experiment [6] it was 10.1%; in experiment [7], 22.9%; in experiment [8], -5.81%.

As for `COc1ccc(CNCC2CCN(CC(C)O)CC2)c2ccccc12` (stereo not given), the Percent Effect in experiment [1] was -1.39%; in experiment [2], -10.3%; in experiment [3], 5.63%; with Trypanosoma cruzi it was 5.73%; in experiment [4], 6.97%; in [5] it was 0.939%. The Percent Effect is 31.9% in the experiment filed under Homo sapiens, 4.31% in experiment [6], 18.1% in experiment [7] and -4.71% in experiment [8].

For `Cc1ccc(CNC(=O)N2CCN(Cc3ccsc3)CC2)n1C`, the Percent Effect in experiment [1] was -3.87%; in [2], 2.67%; in experiment [3], -1.44%; with Trypanosoma cruzi it was -5.42%; in experiment [4] it was -5.76%; in experiment [5], 14.5%. The Percent Effect in the experiment filed under Homo sapiens was 15.6%; in experiment [6], 2.63%; in experiment [7], -17.9%; in experiment [8], -19.4%.

For `COc1ccc(-n2ncc(C(=O)NCC3COC(C)(C)O3)c2N)cc1` (stereo not given), the Percent Effect is 97.8% in experiment [1]; 14.7% in [2]; -6.21% in [3]; -0.592% in the experiment on Trypanosoma cruzi; 1.33% in [4]; 14.8% in [5]. Moreover, the Percent Effect in the experiment filed under Homo sapiens is 15.7%; in [6], 1.06%; in [7], 5%; in experiment [8], -19.9%.

On to `CCc1nc(C2CCCN2CCCS(=O)(=O)c2ccccc2)no1` (stereo not given), for which the Percent Effect in experiment [1] was -2.94%; in experiment [2], 15.4%; in experiment [3], -14.9%; in the experiment on Trypanosoma cruzi it was 2.16%; in experiment [4], 0.41%; in [5], 13.1%. In addition, the Percent Effect is 6.1% in the experiment listed under Homo sapiens, 4.31% in experiment [6], 22.9% in experiment [7] and -3.94% in [8].

As for `Cc1noc(C)c1CN(C)CCC(=O)N1CCc2sccc2C1`, the Percent Effect is -4.9% in [1]; 0% in experiment [2]; 7.48% in [3]; -1% with Trypanosoma cruzi; 0.444% in experiment [4]; 8.74% in [5]. The Percent Effect in the experiment listed under Homo sapiens is 17.8%; in experiment [6], 4.74%; in experiment [7] it was 5.13%; in [8] it was -7.86%.
